Results filed as inconclusive are left out. A number with no mark means an inactive call. Calls follow the shape of the dose curve; as a rule, active = well fitted inhibition curve with a large enough effect; inconclusive = small, poorly fitted or top-dose-only effect; inactive = flat fitted curve, though single readings scatter.
% is scaled to controls: 0 for no effect and ±100 for the full control effect.

Chain of Calcium and integrin-binding protein 1 (Homo sapiens) (Q99828 whole entry, looked up): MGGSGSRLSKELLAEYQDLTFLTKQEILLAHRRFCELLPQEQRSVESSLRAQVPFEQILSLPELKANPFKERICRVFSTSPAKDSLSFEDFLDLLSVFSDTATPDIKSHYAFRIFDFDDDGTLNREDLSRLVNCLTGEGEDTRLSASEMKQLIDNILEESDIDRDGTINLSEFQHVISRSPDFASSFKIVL

The experiment has as its target Calcium and integrin-binding protein 1 (Homo sapiens) (UniProt Q99828). Briefly: Primary qHTS for Identification of Calcium Integrin Binding Protein 1 (CIB1) Competitor (AID 1508620).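 Also: GST tagged CIB1 binding a fluorescein labelled alphaIIb integrin peptide tracer; top concentration of the series differs between compounds.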 Conditions: CIB1-GST / FITC-alphaIIb peptide fluorescence polarization; series mostly up to 114 µM; activity change, negative = inhibition: at the top concentration. The essentials:
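Fluorescence polarization competition: CIB1-GST (1 uM final) preincubated with compound 15 min at room temperature, then FITC-labeled alphaIIb peptide (100 nM final) added for another 15 min. Polarization read at Ex 480/Em 540.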
In general terms: In qHTS, concentration-response curves come from the screen itself.
For the compound `CC(C)(C)c1ccc(-n2cnc3cc(C(=O)N4CCCCC4)ccc32)cc1`, the “activity change, negative = inhibition” value is 0.337%.

In the case of `Cc1cc2c(s1)c1cnn(Cc3ccc(-c4ccccc4)cc3)c(=O)c1n2C`, the “activity change, negative = inhibition” value is 0.444%. The value for `CCCCN(C)C(=O)Cn1nc(-c2ccc(C(C)=O)cc2)ccc1=O` was -0.249%; that for `O=C(Nc1cc(F)cc(F)c1)Nc1nnc(-c2ccncc2)s1` was 8.45%; that for `CCc1nnc(-c2cnn(C)c2N)n1CCCn1ccnc1` was -0.903%. The result for `CC1=C(C(=O)NC2CCCCC2)C(c2ccccc2Br)N=C(Nc2nc3ccccc3o2)N1` (stereo not given) reads 27.1%; that for `CCOc1ccc(CCNC(=O)c2cc3sccc3n2Cc2cccc(C)c2)cc1OCC`, 3.52%; that for `Cn1nnnc1Sc1ncnc2scc(-c3ccc(C(=O)OC(C)(C)C)cc3)c12`, 9.64%. Take `Cc1cc(C)nc(NC(=S)N2CCN(c3ccc(Cl)cc3[N+](=O)[O-])CC2)c1`: the “activity change, negative = inhibition” value is -16.8%. The result for `O=C(Nc1ccc(Cl)c(Cl)c1)Nc1nnc(-c2cccnc2)s1` reads 2.97%; that for `CNc1oc(-c2cccc(-c3ccccc3)c2)nc1C#N`, -12.9%; that for `CCC(=O)NC(c1cc(Cl)c2cccnc2c1O)C1CC1` (stereo not given), -9.27%. `COc1cccc(C2c3c(ncn(-c4cccc(C)c4)c3=N)Oc3ccc4ccccc4c32)c1` (stereo not given): the “activity change, negative = inhibition” value was 8.38%. The result for `O=C(Nc1ccc2ccccc2c1)Nc1nnc(-c2ccccc2)s1` reads 5.36%; that for `O=C1CCc2cc(S(=O)(=O)Nc3cccc(B(O)O)c3)ccc2N1`, -2.25%. The value for `CCN(Cc1ccccc1)c1ccc(Br)cn1` was -1.61%.

For `Nc1ccc(S(=O)(=O)Nc2cccc3cccnc23)cc1`, the “activity change, negative = inhibition” value is -1.9%. For `N#Cc1ccc(C[C@H](C(=O)O)N2C(=O)c3ccc(C(=O)O)cc3C2=O)cc1`, the “activity change, negative = inhibition” value was -0.401%. Consider `Cc1noc(C)c1-c1ccc2ncnc(NCc3cc(F)cc(F)c3)c2c1`, for which the “activity change, negative = inhibition” value is -1.05%.

In the case of `Nc1ccc2c(c1)S(=O)(=O)NC2=O`, the “activity change, negative = inhibition” value is -7.25%. The value for `Cc1cc(C)nc(NC(=S)N2CCN(c3ccc4ccccc4c3)CC2)c1` was -13.3%; that for `CN1CCN(c2nnc(NC(=O)Nc3ccc(Cl)c(Cl)c3)s2)CC1` was 1.66%; that for `O=S(=O)(NC1CCN(S(=O)(=O)c2ccc3c(c2)OCCO3)CC1)c1c(F)cccc1F` was 0.641%. The result for `COc1ccc(O)c(-c2nc3ccccc3c(=O)n2Cc2ccccc2)c1` reads 2.78%; that for `CN(Cc1cccs1)c1ncnc2ccc(-c3ccc4cn(C)nc4c3)cc12`, -5.26%; that for `NC(=O)C1CCN(c2ncc(-c3ccc4c(c3)OCCO4)s2)CC1`, 1.43%.

With `COc1ccc(C2Nc3ccc(Cl)cc3C(=O)N2Cc2ccccc2)cc1COc1ccc(NC(C)=O)cc1` (stereo not given), the “activity change, negative = inhibition” value is 9.1%. The value for `Oc1ccc(CNc2cccc(C(F)(F)F)c2)c2cccnc12` was 15%; that for `Cc1cc(C)nc(NC(=S)N2CCN(c3cccc4cnccc34)CC2)c1` was -9.88%; that for `c1csc(CNc2ccc(N3CCOCC3)cc2)c1` was -5.12%. The value for `Cc1ccc2nc3sc(C(=O)NC4CCCCC4)cc3cc2c1` was 3.64%.

For `Cc1cc(C)nc(NC(=S)N2CCN(c3cnc4nccn4c3)CC2)c1`, the “activity change, negative = inhibition” value was -3.15%. The value for `Cc1ccc(OCCn2c(CCNC(=O)C3CCC3)nc3ccccc32)cc1` was -4.31%. The result for `C(=C/c1cccs1)/c1ccncc1` reads -0.322%.

On to `O=C(NC1CCCc2c1cnn2-c1ccc(F)cc1F)c1ccccc1` (stereo not given), for which the “activity change, negative = inhibition” value is 3.46%. The value for `Oc1ccc(CNc2cc(Br)ccn2)c2cccnc12` was -3.04%; that for `N#Cc1nc(NC2CCCC2)c2ncn(-c3cc(F)cc(F)c3)c2n1` was -1.93%; that for `O=C1CCCC2=C1C(c1ccccc1C(F)(F)F)N=C(Nc1nc3ccccc3o1)N2` (stereo not given) was 0.358%.

With `Cc1ccc(CN(C)c2ncnc3ccc(-c4ccc5c(c4)OCO5)cc23)o1`, the “activity change, negative = inhibition” value was 3.55%. The result for `O=C(Nc1cc(C(F)(F)F)cc(C(F)(F)F)c1)Nc1nnc(-c2ccncc2)s1` reads -16.4%.
